# Assay results: PubChem BioAssay AID1053117 (Broad Institute, 2014)
# Potency and affinity values are given separately. Active and inactive are the calls of the source.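 The calls were made as follows: active = compounds lowering cell ATP signal with a fitted half-effect dose at most twice the top valid dose; inconclusive = flat curve with 30 to 70% signal loss, or bad fit; inactive = wrong direction, flat within 30%, or weaker than limit.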
# Experiment: HEK293 cell cytotoxicity, dose response, cytotoxicity control, cherry-picks, set 5 (AID 1053117);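 also: more negative means greater loss of ATP signal and more cytotoxicity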
# Conditions: HEK293T viability, CellTiter-Glo ATP luminescence, 72 h; series mostly up to 26 µM; activity change, negative = cytotoxicity: at the top concentration
row,Compound,"activity change, negative = cytotoxicity"
1,C[C@H]1CN([C@@H](C)CO)C(=O)c2cc(NC(=O)CCCN(C)C)ccc2O[C@@H]1CN(C)Cc1ccc(-c2ccccc2)cc1,-15.9% (inactive)
2,Nc1c(C(=O)NCc2ccco2)nnn1Cc1ccccc1,-12.2% (inactive)
3,COc1ccc([N+](=O)[O-])cc1NS(=O)(=O)c1ccc(C(=O)N2CCCC2)cc1,-10.2% (inactive)
4,Cc1cc(C)c(S(=O)(=O)Nn2cnnc2)c(C)c1,-20.2% (inactive)
5,CS(=O)(=O)N1CCN(c2ccc(NC(=O)c3ccc([N+](=O)[O-])o3)cc2)CC1,0.414% (inactive)
6,Cc1ccc(CS(=O)Cc2ccc(C(=O)NC3CCCC(C)C3C)o2)cc1 (centres undefined),-6.77% (inactive)
7,O=C(c1cccnc1)N1C[C@H]2[C@@H](c3ccccc31)[C@@H](CO)N2CC1CCCC1,-16% (inactive)
8,O=c1c2cc(N3CCOCC3)ccc2[nH]c(=S)n1Cc1ccc(Cl)cc1,-22.5% (inactive)
9,CN(C)C(=O)c1ccc(-c2ccc3c(c2)[C@H]2[C@H](CCN2C(=O)c2ccc(F)cc2)[C@H](CO)N3C)cc1,-0.846% (inactive)
10,Cc1ccc(S(=O)(=O)N2CC[C@@H]3[C@@H](CO)Nc4ccc(-c5cccc(C(=O)N(C)C)c5)cc4[C@@H]32)cc1,-5.67% (inactive)
11,COC(=O)C[C@H]1CC[C@H]2[C@H](COc3ccc(NC(=O)Cc4cccs4)cc3C(=O)N2C)O1,-8.78% (inactive)
12,CC(=O)Nc1cccc(-c2ccnc3c2CC(C)(C(=O)Nc2cccc(C(F)(F)F)c2)O3)c1 (centres undefined),-8.05% (inactive)
13,COc1ccc(Cl)cc1NC(=O)CSc1nc(Nc2ccccc2)nc(N2CCOCC2)n1,-15.5% (inactive)
14,O=C(c1cccnc1)N1C[C@@H]2[C@H](c3ccccc31)[C@@H](CO)N2CC1CCCC1,-1.24% (inactive)
15,Cc1ccc(O)c(-c2cc(-c3cccc(Br)c3)n[nH]2)c1,6.7% (inactive)
16,COCC(=O)Nc1ccc2c(c1)C(=O)N(C)[C@@H]1CC[C@H](CC(=O)NCc3ccccc3Cl)O[C@H]1CO2,-9.44% (inactive)
17,COC(=O)C[C@H]1CC[C@H]2[C@@H](COc3ccc(NC(=O)Cc4cccs4)cc3C(=O)N2C)O1,-4.36% (inactive)

row,Compound,"activity change, negative = cytotoxicity"
1,C[C@H](O)C#Cc1ccc2c(c1)O[C@H](CN(C)C)[C@@H](C)CN([C@H](C)CO)S2(=O)=O,-7.39% (inactive)
2,COc1ccccc1CC(=O)OC(C)C(=O)Nc1ccc(S(=O)(=O)N2CCCCC2)cc1 (centres undefined),1.81% (inactive)
3,N#C[C@H]1[C@@H](c2ccccc2C2=CCCCC2)[C@@H](CO)N1S(=O)(=O)c1ccccc1,-16.9% [at 23.5 µM] (inactive)
4,Cc1cc(C)n2ncc(C(=O)NCc3ccc(Cl)cc3)c2n1,-17% (inactive)
5,COCC(=O)Nc1ccc2c(c1)C(=O)N(C)[C@@H]1CC[C@@H](CC(=O)NCc3ccccc3Cl)O[C@@H]1CO2,-7.18% [at 23.5 µM] (inactive)
6,NC(=O)C1=C[C@H](c2coc3ccccc3c2=O)C[C@H](OCCCCO)O1,0.511% (inactive)
7,C[C@@H]1CN([C@H](C)CO)C(=O)c2cc(-c3ccccc3)cnc2O[C@@H]1CN(C)Cc1ccccc1,-14.5% (inactive)
8,CCc1ccc(NC(=O)CSc2nnc(-c3ccco3)o2)cc1,-13.1% (inactive)
9,C[C@H]1CN([C@@H](C)CO)C(=O)c2cc(-c3ccccc3)cnc2O[C@@H]1CN(C)Cc1ccccc1,-18.5% (inactive)
10,COc1ccc(-c2csc(CCn3nc(C)cc3C)n2)cc1OC,-15.6% (inactive)
11,COCC(=O)Nc1ccc2c(c1)C(=O)N(C)[C@@H]1CC[C@@H](CC(=O)NCc3ccccc3Cl)O[C@H]1CO2,-10.4% [at 23.5 µM] (inactive)
12,Cc1ccc(C(O)c2ncc(-c3cccc4ccccc34)[nH]2)cc1F (centres undefined),-16.6% (inactive)
13,Cc1ccc(NC(=O)COC(=O)c2cc(Cl)ccc2[N+](=O)[O-])c(C)c1,-3.62% (inactive)
14,N#C[C@H]1[C@H](c2ccccc2C2=CCCCC2)[C@H](CO)N1S(=O)(=O)c1ccccc1,-6.85% (inactive)
15,C[C@@H]1CN([C@@H](C)CO)C(=O)c2cc(-c3ccccc3)cnc2O[C@@H]1CN(C)Cc1ccccc1,-16.4% (inactive)
16,N#C[C@@H]1[C@@H](c2ccccc2C2=CCCCC2)[C@H](CO)N1S(=O)(=O)c1ccccc1,-3.7% (inactive)
17,CN1c2ccc(-c3ccccc3)cc2[C@@H]2[C@@H](CCN2C(=O)CN2CCOCC2)[C@H]1CO,-9.36% [at 23.5 µM] (inactive)
